TDP1 block – inhibitors of human tyrosyl-DNA phosphodiesterase TDP1; Potency, µM (series often up to 130 µM), without a hit: at the highest dose activity change, negative = inhibition, most hits filed as inhibitors; 350,000 tested, 0.28% active; recombinant TDP1, AlphaScreen DNA substrate cleavage; also: nearly all actives have a fitted effect of over 40% in size
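Tdp1 1 nM final; 15 min RT w/ cpd; substrate 15 nM, 5 min; beads 10 ug/ml, 10 min; AlphaScreen read. Neg ctrl: no enzyme.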
DT40 TDP1 CPT – growth inhibition of DT40 Tdp1-/-;hTDP1 cells with camptothecin (screen for TDP1 inhibitors). 420,000 tested, 12% active. chicken DT40 Tdp1-/-;hTDP1 cells + 20 nM CPT, ATP luminescence, 48 h. Potency, µM (series often up to 46.2 µM), inactives show at the top dose activity change, negative = growth inhibition, hits mostly inhibitors. AID 686979; also: nearly all actives have a fitted effect of over 55% in size
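Chicken DT40 Tdp1-/- cells stably complemented with human TDP1 were seeded at 400 cells/well in medium containing 20 nM camptothecin, exposed to pin-transferred compounds, and grown at 37 °C for at least 48 hr. Viability was read as ATP luminescence.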
KAT2A inh – inhibitors of human GCN5L2 histone acetyltransferase. Potency, µM (top dose mostly 58.9 µM), without a hit: at the top dose activity change, negative = inhibition, most hits filed as inhibitors. 390,000 tested, 0.21% active. Q92830. GCN5L2 HAT assay, ThioGlo1 CoA-SH fluorescence
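Compounds, pin-transferred from DMSO stocks, meet 20nM GCN5L2 for 15 min before the reaction begins with H3(1-25) peptide (75uM) and acetyl-CoA (70uM). Thiol-reactive ThioGlo1 reports CoA release over 20 min at room temperature.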
DT40 TDP1 no CPT – qHTS for Inhibitors of human tyrosyl-DNA phosphodiesterase 1 (TDP1): qHTS in cells in absence of CPT; DT40 Tdp1-/- hTDP1 cells, no CPT, ATP luminescence, 48 h; Potency, µM (top dose mostly 46.2 µM), for inactives: at the top dose activity change, negative = growth inhibition, usual class: inhibitors; 420,000 tested, 15% active; AID 686978, 2013; also: nearly all actives have a fitted effect of over 55% in size
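Growth of hTDP1-complemented DT40 Tdp1-knockout cells is measured by ATP luminescence after at least 48 hr compound exposure at 37 °C, with DMSO substituting for the 20 nM CPT used in the parallel screen.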
PLK1 PBD block – PLK1 (human) polo-box domain binding inhibition; P53350; Plk1 PBD binding of FITC phosphopeptide, fluorescence polarization; Potency, µM, without a hit: max response, negative = inhibition, usual class: inhibitors; 360,000 tested, 2.8% active; also: series mostly up to about 57 µM; nearly all actives have a fitted effect of over 65% in size
Target sequence (P53350 whole entry, looked up, the tested form may be a part): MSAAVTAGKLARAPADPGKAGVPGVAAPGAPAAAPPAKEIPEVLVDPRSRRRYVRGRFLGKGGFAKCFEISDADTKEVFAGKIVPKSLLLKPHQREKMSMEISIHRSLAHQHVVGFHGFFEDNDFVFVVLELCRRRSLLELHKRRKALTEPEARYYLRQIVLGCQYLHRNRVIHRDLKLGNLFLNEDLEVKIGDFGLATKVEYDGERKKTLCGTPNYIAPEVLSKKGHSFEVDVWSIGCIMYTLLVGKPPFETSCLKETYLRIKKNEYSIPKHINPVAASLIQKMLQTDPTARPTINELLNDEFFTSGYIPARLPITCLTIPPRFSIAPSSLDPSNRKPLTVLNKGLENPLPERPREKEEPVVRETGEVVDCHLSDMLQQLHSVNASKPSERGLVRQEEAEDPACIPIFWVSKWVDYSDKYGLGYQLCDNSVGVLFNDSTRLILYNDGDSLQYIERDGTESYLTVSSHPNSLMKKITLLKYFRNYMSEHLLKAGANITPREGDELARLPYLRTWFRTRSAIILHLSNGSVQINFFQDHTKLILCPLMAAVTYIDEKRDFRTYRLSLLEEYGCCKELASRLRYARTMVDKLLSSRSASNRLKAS
VDR inh – blocks the human vitamin D receptor; P11473; VDR-SRC2-3 peptide fluorescence polarization, 2 h; Potency, µM, inactives show max response, negative = inhibition, hits mostly inhibitors; 400,000 tested, 0.93% active
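Measured by FP: displacement of SRC2-3 coactivator peptide from VDR by library compounds, following a two-hour ambient incubation.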
* hit, by the source's call; ? = inconclusive; / = no result shown; [ ] = dose if it differs, or a comment. This is a sample that favours compounds with a hit; in the whole collection about 18% have one here. Calls follow the shape of the dose curve; as a rule, active = well fitted curve in the direction sought with a large enough effect; inconclusive = small, poorly fitted or top-dose-only effect, or another doubt; inactive = no such curve, though single readings can be large; an effect the other way counts as inactive or inconclusive. % is scaled to controls: 0 for no effect and ±100 for the full control effect; potency is read from the fitted curve at half-maximal effect.

SMILES	TDP1 block	DT40 TDP1 CPT	KAT2A inh	DT40 TDP1 no CPT	PLK1 PBD block	VDR inh
CC(=O)Nc1nc(C)c(C(C)=O)s1	4.6%	14.6µM*	-6.6%	?	0.7%	-1.6%
Cc1c2cnn(CC(=O)NCCCN3CC(C)CC(C)C3)c(=O)c2c(C)n1Cc1ccccc1Cl (stereo unspecified)	3.6%	?	2.4%	?	-20.9%	16.7%
Cc1c(C)n(Cc2ccccc2)c2ccc(C(=O)NCCCN3CCOCC3)cc12	10.7%	?	-0.9%	?	-6.7%	-4.3%
COc1cccc(NC(=O)C2CC2)c1	-2.4%	5.8µM*	1.2%	-3.9%	0.3%	6.7%
CCOC(=O)N1CCN(C(=O)c2ccc3c(c2)sc2nc(-c4ccccc4)cn23)CC1	-2.0%	?	?	?	2.0%	-5.4%
O=c1cc(CN2CC(O)Cc3ccc4ccccc4c32)nc2sccn12 (stereo unspecified)	2.6%	?	-15.8%	?	-7.7%	-2.4%
COc1ccccc1NS(=O)(=O)c1cccc(C(=O)NCC2(N3CCCCC3)CCCCC2)c1	/	-19.6%	/	-22.3%	-6.8%	-13.5%
Cc1ccc(C(=O)NCC(=O)OCc2nc3ccsc3c(=O)[nH]2)cc1C	/	2.4%	/	-20.4%	-2.6%	/
COc1ccc(/C=C/C(=O)Oc2cccc(/C=N/NC(=O)COc3c(C)cccc3C)c2)cc1	1.0%	20.6µM*	-0.6%	14.6µM*	-12.0%	-14.7%
O=C1CCCC2=C1C(c1ccncc1)n1c(nc3ccccc31)N2 (stereo unspecified)	-1.2%	?	-15.5%	-5.8%	26.7µM*	?
O=C(NNC(=S)Nc1ccccc1C(F)(F)F)C1CC1	4.1%	1.5%	5.1%	-9.4%	-9.8%	6.4%
COc1ccc(NS(=O)(=O)c2ccc3ccccc3c2)c2ncccc12	/	8.2µM*	-5.6%	6.51µM*	-6.5%	12.0%
Cc1ccc(CSC2=NCCN2C(=O)c2ccc([N+](=O)[O-])cc2)cc1	7.2%	-9.3%	-25.0%	-6.3%	-10.9%	-7.5%
CN1CCN(CCCN2c3ccccc3Sc3ccc(S(=O)(=O)N(C)C)cc32)CC1	12.3%[21 µM]	16.4µM*	-15.2%	23.1µM*	-1.7%	-2.3%
CCCc1c(-c2cccc(Cl)c2)ncn1CCc1ccccc1OC	/	?	/	16.4µM*	-3.2%	/
CCCCCC(=O)N1C[C@@H](O)[C@H](n2cc(C3CC3)nn2)C[C@@H]1c1ccc(C)cc1	/	-19.7%	/	-27.0%	-5.3%	/
O=[N+]([O-])c1ccc2c(c1)-c1ccccc1C2=NO	/	18.4µM*	/	16.4µM*	-13.0%	-2.0%
Cc1cccc(OC(C)C(=O)N2CCC(c3nc4ccccc4o3)CC2)c1C (stereo unspecified)	6.8%	?	-6.3%	23.1µM*	/	-5.2%
O=S1(=O)CC(O)C(O)CS1 (stereo unspecified)	/	23.1µM*	/	?	10.6µM*	/
Cn1c(-c2ccncc2)nc2cc(C(=O)N3CCCC3c3nccs3)cc(NC(=O)C3CCC3)c21 (stereo unspecified)	/	-12.5%[9.04 µM]	/	-15.3%	/	/
CCCCN1C2CCCC1CC(NC(=O)C1CCCCC1)C2 (stereo unspecified)	2.2%	-0.4%	1.9%	-6.6%	-4.1%	-7.3%
O=C(CSCc1c(Cl)cccc1Cl)Nc1ccccc1C(=O)N1CCOCC1	-3.6%	?	-0.9%	20.6µM*	-9.8%	9.6%
O=C(N/N=C/c1ccc2cccc(OCc3ccccc3)c2n1)c1ccc(Br)cc1	2.0%	16.4µM*	?	?	8.5%	6.0%
COCCn1c(=O)c(-c2ccccc2)nc2cnc(Oc3ccccc3)nc21	/	-2.9%	-8.7%	-28.1%	/	-10.0%
C/C(=N\NS(=O)(=O)c1ccc([N+](=O)[O-])cc1)c1cccs1	2.7%	?	-6.5%	?	26.7µM*	?
SMILES	TDP1 block	DT40 TDP1 CPT	KAT2A inh	DT40 TDP1 no CPT	PLK1 PBD block	VDR inh
CCOC(=O)C1CCN(C(=O)C2CCN(c3nnc(C)c4c(C)n(-c5ccccc5)nc34)CC2)CC1	2.8%	?	-13.6%	?	/	11.1%
O=S(=O)(O)c1ccc2c(c1)-c1nc-2nc2[nH]c(nc3nc(nc4[nH]c(n1)c1ccc(S(=O)(=O)O)cc41)-c1ccc(S(=O)(=O)O)cc1-3)c1ccc(S(=O)(=O)O)cc21	0.1µM*	/	0.631µM*	/	/	25.1µM*
COc1ccccc1C(=O)Nc1ccc2c(c1)nc1n2CCN(C2CCCCC2)C1	4.6%	14.6µM*	-1.0%	23.1µM*	16.8µM*	?
Cc1ccc(S(=O)(=O)N2CCC(C(=O)N3CCc4ccccc43)CC2)cc1C	-7.7%	?	-28.9%	18.4µM*	-6.8%	-12.8%
CCC(Sc1nc2ncccc2[nH]1)C(=O)N1CCOCC1 (stereo unspecified)	/	5.3%	-15.0%	11.6%	-6.9%	-1.2%
C[C@@H](CO)NC(=O)c1nc[nH]c1C(=O)N[C@H](C)c1ccccc1	/	2.5%	/	-1.5%	-6.0%	/
O=C(CSCc1c(Cl)cccc1Cl)Nc1ccc2c(c1)OCO2	1.0%	?	-5.8%	18.4µM*	-19.2%	-5.4%
Cc1ccc(CN(Cc2ccco2)C(=O)c2ccc(OCC(C)C)cc2)cc1	-1.2%	?	-4.5%	16.4µM*	/	6.7%
CC(=O)c1cccc(CN2CCC(C(=O)Nc3ccc(Oc4cccnc4)cc3)CC2)c1	2.9%	?	-14.1%	23.1µM*	-8.0%	-7.3%
Cc1cc(C(=O)CSc2n[nH]c(N)n2)c(C)n1-c1ccc2c(c1)OCO2	10.5%	?	-3.6%	23.1µM*	-12.5%	-1.6%
COc1cc(NS(=O)(=O)c2ccc(NC(=S)NC(=O)c3sc4ccccc4c3Cl)cc2)ncn1	2.3%	-0.6%	1.4%	-2.2%	15µM*	?
CC(C)(C)c1ccc(C(=O)N/N=C/c2cccc(Cl)c2)cc1	6.6%	?	0.3%	16.4µM*	2.5%	7.6%
Cc1ccccc1NC(=O)Cc1cccc(C(F)(F)F)c1	-2.8%	-1.9%	-0.9%	-3.3%	-14.4%	-3.4%
CCN1CCCC1CNC(=O)c1cnn(-c2nccc(-c3ccccc3OC)n2)c1-c1ccco1 (stereo unspecified)	/	?	/	7.31µM*	/	/
COc1cccc(-c2cnc3c(NC(C)=O)cc(-c4ccc(S(C)(=O)=O)cc4)cn23)c1	/	?	/	23.1µM*	-9.2%	/
Cc1ccc(S(=O)(=O)NC(C)C(=O)OCC(=O)N(C)c2ccccc2)cc1 (stereo unspecified)	1.2%	-2.8%	-0.6%	0.0%	4.8%	-2.2%
